Measured potencies and affinities stand elsewhere. The source made the active and inactive calls.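 Rule for the calls: active = signal-lowering compounds whose fitted half-maximal concentration is at or below twice the top tested dose in every run; inconclusive = runs disagree, flat 30 to 70% inhibition, or poor curve fit; inactive = the rest.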
What follows are molecules tested against Protein S100-A4 (Homo sapiens) (UniProt P26447) (assay: human S100A4 peptide interaction inhibition curves – biochemical, fluorescence polarization, cherry-picked hits, dose response (AID 687001;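 note: 0% = DMSO neutral control wells and -100% = TFP positive control wells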)). Conditions: FP, S100A4/TAMRA-myosin IIA peptide binding; series mostly up to 11 µM; activity change, negative = inhibition: at the top concentration.
Chain of Protein S100-A4 (Homo sapiens) (P26447 whole entry, looked up): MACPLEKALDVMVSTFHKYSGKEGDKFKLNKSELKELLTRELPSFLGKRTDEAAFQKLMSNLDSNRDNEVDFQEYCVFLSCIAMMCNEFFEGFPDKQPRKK

Compound | activity change, negative = inhibition
CCCCCSc1cc(O)c(C(CNC)C(C)C)cc1OC (stereo unspecified) | -5.9% (inactive)
O=C(O)Cn1cc(/C=C2\C(=O)NC(=O)N(c3ccc(Br)cc3)C2=O)c2ccccc21 | 56.4% (inactive)
CCCCn1nnnc1C(c1cccc2ccccc12)N1CCC2(CC1)C(=O)NCN2c1ccccc1 (stereo unspecified) | -4.61% (inactive)
C=CCN1CC[C@]23c4c5ccc(O)c4OC2C(O)CC[C@@]3(O)[C@H]1C5 (stereo partly specified) | -3.07% (inactive)
O=C(Cc1cccnc1)N1CCCCN2[C@@H](CO)[C@@H](c3ccc(C#CC4(O)CCCC4)cc3)[C@@H]2C1 | 5.28% (inactive)
Cc1c(C)c2ccc(OCC(=O)N3CCC(C(=O)O)(c4ccccc4)CC3)cc2oc1=O | -1.79% (inactive)
O=Cc1cn(Cc2ccc(Br)cc2)c2ccccc12 | 5.46% (inactive)
COC(=O)C1=C(c2cc3ccccc3s2)C[C@@H]2CC[C@H]1N2C(=O)NCc1ccc(C(F)(F)F)cc1 | 5.22% (inactive)
COC(C)(C)CCCC(C)C/C=C/C(C)=C/C(=O)OC(C)C (stereo unspecified) | 0.557% (inactive)
CCOC(=O)C1=C(N)OC2=C(C(=O)CC(C)(C)C2)C12C(=O)Nc1ccccc12 (stereo unspecified) | -3.72% (inactive)
O=[N+]([O-])c1cc(Cl)c(Cl)cc1Cl | -2.95% (inactive)
CCC12CCN(CC3(O)CC3)C(Cc3ccc(O)cc31)C2(C)C (stereo unspecified) | -4.42% (inactive)
CCN(CC)C(=O)[C@@H]1C=C2c3cccc4[nH]c(Br)c(c34)C[C@H]2N(C)C1 | -11.1% (inactive)
COC(=O)[C@]1(C)C[C@H]1[C@H](NP(=O)(c1ccccc1)c1ccccc1)c1ccccc1 | -6.74% (inactive)
Cc1ccccc1C(=O)N1Cc2ccccc2-n2nncc2C1 | -5.64% (inactive)
COc1ccc(OC)c(N2C(=O)CC(=O)NC2=O)c1 | -4.19% (inactive)
CN(C)c1cc[n+](CC(O)C[n+]2ccc(N(C)C)cc2)cc1 | -0.214% (inactive)
Cc1c(OC(=O)N(C)C)ccc2c1O/C(=C\c1ccco1)C2=O | 69.8% (inactive)
c1ccc(-c2ccncc2)cc1 | -1.21% (inactive)
O=C(O)[C@H]1[C@H](CO)[C@H]2Cn3c(ccc(-c4ccncc4)c3=O)[C@@H]1N2C(=O)C1CCCCC1 | -2.81% (inactive)
CCOC(=O)c1ccc(N=Cc2c(O)n(-c3ccccc3F)c(=S)[nH]c2=O)cc1 | 84.4% (inactive)
